The values that follow come from the supplement of paper PMC6992640.

Structures can show the parent of a compound that is named as a salt.

One experiment relates to UCD52 (cells of a triple-negative basal-like breast cancer xenograft). The experiment can be described thus: cell viability of combination (% of vehicle); higher = less cytotoxic. Conditions: 1 µM; 72 h; partner dose: 10 nM. The protocol:
(§1)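 PDX cells were treated for 72 h with each drug at 1 µM plus afatinib (10 nM; 1 µM for WHIM30). Luciferase viability is expressed as percent of vehicle.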
Turning to `CC(CCC(=O)O)C1CCC2C3CCC4CC(O)CCC4(C)C3CCC12C` (stereo unspecified) [Lithocholic Acid] + CN(C)C/C=C/C(=O)Nc1cc2c(Nc3ccc(F)c(Cl)c3)ncnc2cc1O[C@H]1CCOC1 [Afatinib], the “cell viability of combination” value was determined as 52.6.

`CCCCCOc1ccc(-c2ccc(-c3ccc(C(=O)N[C@H]4C[C@@H](O)[C@@H](O)NC(=O)[C@@H]5[C@@H](O)[C@@H](C)CN5C(=O)[C@H]([C@@H](C)O)NC(=O)[C@H]([C@H](O)[C@@H](O)c5ccc(O)cc5)NC(=O)[C@@H]5C[C@@H](O)CN5C(=O)[C@H]([C@@H](C)O)NC4=O)cc3)cc2)cc1` [Anidulafungin] + CN(C)C/C=C/C(=O)Nc1cc2c(Nc3ccc(F)c(Cl)c3)ncnc2cc1O[C@H]1CCOC1 [Afatinib]: the “cell viability of combination” value turned out to be 68.6.

Regarding `Cl.O.O=C1Cc2cc(CCN3CCN(c4nsc5ccccc45)CC3)c(Cl)cc2N1` [Ziprasidone hydrochloride monohydrate] + CN(C)C/C=C/C(=O)Nc1cc2c(Nc3ccc(F)c(Cl)c3)ncnc2cc1O[C@H]1CCOC1 [Afatinib], the “cell viability of combination” value stood at 70.3.

For the compound `COC(=O)C12CCC(C)(C)CC1C1C(=O)C=C3C4(C)C=C(C#N)C(=O)C(C)(C)C4CCC3(C)C1(C)CC2` (stereo unspecified) [Bardoxolone methyl] + CN(C)C/C=C/C(=O)Nc1cc2c(Nc3ccc(F)c(Cl)c3)ncnc2cc1O[C@H]1CCOC1 [Afatinib], the “cell viability of combination” value was determined as 47.9.

On to `CCCCc1oc2ccccc2c1C(=O)c1cc(I)c(OCCN(CC)CC)c(I)c1.Cl` [Amiodarone HCl] + CN(C)C/C=C/C(=O)Nc1cc2c(Nc3ccc(F)c(Cl)c3)ncnc2cc1O[C@H]1CCOC1 [Afatinib], for which the “cell viability of combination” value stood at 66.3.

The test system of the next experiment is WHIM2 (cells of a triple-negative basal-like breast cancer xenograft). The description is as above. Conditions: 1 µM; 72 h; partner dose: 10 nM. The protocol: as §1
On to `CCCCc1oc2ccc(NS(C)(=O)=O)cc2c1C(=O)c1ccc(OCCCN(CCCC)CCCC)cc1` [Dronedarone] + CN(C)C/C=C/C(=O)Nc1cc2c(Nc3ccc(F)c(Cl)c3)ncnc2cc1O[C@H]1CCOC1 [Afatinib], for which the “cell viability of combination” value amounted to 44.1.

On to `COc1ccc2c(O[C@H]3CC4C(=O)N(C)CCCC/C=C\[C@H]5C[C@@]5(C(=O)NS(=O)(=O)C5CC5)NC(=O)[C@@H]4C3)cc(-c3nc(C(C)C)cs3)nc2c1C` (stereo partly specified) [Simeprevir] + CN(C)C/C=C/C(=O)Nc1cc2c(Nc3ccc(F)c(Cl)c3)ncnc2cc1O[C@H]1CCOC1 [Afatinib], for which the “cell viability of combination” value turned out to be 46.8.

With `Clc1ccc(C(Cn2ccnc2)OCc2ccc(Sc3ccccc3)cc2)c(Cl)c1.O=[N+]([O-])O` (stereo unspecified) [Fenticonazole Nitrate] + CN(C)C/C=C/C(=O)Nc1cc2c(Nc3ccc(F)c(Cl)c3)ncnc2cc1O[C@H]1CCOC1 [Afatinib], the “cell viability of combination” value amounted to 49.9.

As for `C#Cc1cccc(Nc2ncnc3cc(OCCOC)c(OCCOC)cc23)c1` [Erlotinib] + CN(C)C/C=C/C(=O)Nc1cc2c(Nc3ccc(F)c(Cl)c3)ncnc2cc1O[C@H]1CCOC1 [Afatinib], the “cell viability of combination” value came out at 42.

Turning to `CO[C@H]1/C=C/O[C@@]2(C)Oc3c(C)c(O)c4c(O)c(c(/C=N/N5CCN(C6CCCC6)CC5)c(O)c4c3C2=O)NC(=O)/C(C)=C\C=C\[C@H](C)[C@H](O)[C@@H](C)[C@@H](O)[C@@H](C)[C@H](OC(C)=O)[C@@H]1C` [Rifapentine] + CN(C)C/C=C/C(=O)Nc1cc2c(Nc3ccc(F)c(Cl)c3)ncnc2cc1O[C@H]1CCOC1 [Afatinib], the “cell viability of combination” value was determined as 46.2.

For the compound `COc1ccc(CN2CCN(C(c3ccc(F)cc3)c3ccc(F)cc3)CC2)c(OC)c1OC.Cl.Cl` [Lomerizine HCl] + CN(C)C/C=C/C(=O)Nc1cc2c(Nc3ccc(F)c(Cl)c3)ncnc2cc1O[C@H]1CCOC1 [Afatinib], the “cell viability of combination” value is 50.9.

For `COC(=O)c1ccc2c(c1)NC(=O)C2=C(Nc1ccc(N(C)C(=O)CN2CCN(C)CC2)cc1)c1ccccc1` [Nintedanib (BIBF 1120)] + CN(C)C/C=C/C(=O)Nc1cc2c(Nc3ccc(F)c(Cl)c3)ncnc2cc1O[C@H]1CCOC1 [Afatinib], the “cell viability of combination” value came to 22.5.

As for `COc1cc(Nc2ncc(F)c(Nc3ccc4c(n3)N(COP(=O)(O)O)C(=O)C(C)(C)O4)n2)cc(OC)c1OC` [Fostamatinib (R788)] + CN(C)C/C=C/C(=O)Nc1cc2c(Nc3ccc(F)c(Cl)c3)ncnc2cc1O[C@H]1CCOC1 [Afatinib], the “cell viability of combination” value worked out at 41.3.

Take `CCCCCCCCc1ccc(CCC(N)(CO)CO)cc1.Cl` [Fingolimod (FTY720)] + CN(C)C/C=C/C(=O)Nc1cc2c(Nc3ccc(F)c(Cl)c3)ncnc2cc1O[C@H]1CCOC1 [Afatinib]: the “cell viability of combination” value came to 44.5.

As to `COc1cc2c(Oc3ccc4[nH]c(C)cc4c3F)ncnc2cc1OCCCN1CCCC1` [Cediranib (AZD217)] + CN(C)C/C=C/C(=O)Nc1cc2c(Nc3ccc(F)c(Cl)c3)ncnc2cc1O[C@H]1CCOC1 [Afatinib], the “cell viability of combination” value was found to be 31.6.

Regarding `CC[C@@]1(O)C(=O)OCc2c1cc1n(c2=O)Cc2cc3c(CN(C)C)c(O)ccc3nc2-1.Cl` [Topotecan HCl] + CN(C)C/C=C/C(=O)Nc1cc2c(Nc3ccc(F)c(Cl)c3)ncnc2cc1O[C@H]1CCOC1 [Afatinib], the “cell viability of combination” value worked out at 25.2.

As to `Cc1nc(NC(=O)N2CCCC2C(N)=O)sc1-c1ccnc(C(C)(C)C(F)(F)F)c1` (stereo unspecified) + CN(C)C/C=C/C(=O)Nc1cc2c(Nc3ccc(F)c(Cl)c3)ncnc2cc1O[C@H]1CCOC1 [Afatinib], the “cell viability of combination” value amounted to 37.9.

With `CC(C)C[C@H](NC(=O)[C@H](Cc1ccccc1)NC(=O)c1cnccn1)B(O)O` [Bortezomib] + CN(C)C/C=C/C(=O)Nc1cc2c(Nc3ccc(F)c(Cl)c3)ncnc2cc1O[C@H]1CCOC1 [Afatinib], the “cell viability of combination” value is 14.4.

Take `CNC1CCC(c2ccc(Cl)c(Cl)c2)c2ccccc21.Cl` (stereo unspecified) [Sertraline HCl] + CN(C)C/C=C/C(=O)Nc1cc2c(Nc3ccc(F)c(Cl)c3)ncnc2cc1O[C@H]1CCOC1 [Afatinib]: the “cell viability of combination” value worked out at 49.2.

For the compound `CC(C)C(=O)OCC(=O)[C@@]12O[C@H](C3CCCCC3)O[C@@H]1C[C@H]1[C@@H]3CCC4=CC(=O)C=C[C@]4(C)[C@H]3[C@@H](O)C[C@@]12C` [Ciclesonide] + CN(C)C/C=C/C(=O)Nc1cc2c(Nc3ccc(F)c(Cl)c3)ncnc2cc1O[C@H]1CCOC1 [Afatinib], the “cell viability of combination” value was 41.3.

Take `COC(=O)C1=C(C)NC(C)=C(C(=O)OCCN(C)Cc2ccccc2)C1c1cccc([N+](=O)[O-])c1.Cl` (stereo unspecified) [Nicardipine HCl] + CN(C)C/C=C/C(=O)Nc1cc2c(Nc3ccc(F)c(Cl)c3)ncnc2cc1O[C@H]1CCOC1 [Afatinib]: the “cell viability of combination” value was determined as 48.

As to `COc1cc2c(Oc3ccc(NC(=O)C4(C(=O)Nc5ccc(F)cc5)CC4)cc3F)ccnc2cc1OCCCN1CCOCC1` + CN(C)C/C=C/C(=O)Nc1cc2c(Nc3ccc(F)c(Cl)c3)ncnc2cc1O[C@H]1CCOC1 [Afatinib], the “cell viability of combination” value was 37.7.

As to `CCN1CCN(Cc2ccc(Nc3ncc(F)c(-c4cc(F)c5nc(C)n(C(C)C)c5c4)n3)nc2)CC1.CS(=O)(=O)O` + CN(C)C/C=C/C(=O)Nc1cc2c(Nc3ccc(F)c(Cl)c3)ncnc2cc1O[C@H]1CCOC1 [Afatinib], the “cell viability of combination” value stood at 82.2.

Regarding `CN1CCN(c2ccc(C(=O)/N=c3\[nH][nH]c4ccc(Cc5cc(F)cc(F)c5)cc34)c(NC3CCOCC3)c2)CC1` [Entrectinib] + CN(C)C/C=C/C(=O)Nc1cc2c(Nc3ccc(F)c(Cl)c3)ncnc2cc1O[C@H]1CCOC1 [Afatinib], the “cell viability of combination” value was 38.5.

Consider `CC(=O)C1(O)Cc2c(O)c3c(c(O)c2C(OC2CC(N)C(O)C(C)O2)C1)C(=O)c1ccccc1C3=O.Cl` (stereo unspecified) [Idarubicin HCl] + CN(C)C/C=C/C(=O)Nc1cc2c(Nc3ccc(F)c(Cl)c3)ncnc2cc1O[C@H]1CCOC1 [Afatinib], for which the “cell viability of combination” value worked out at 11.7.

`COc1cc2c(Nc3ccc(Br)cc3F)ncnc2cc1OCC1CCN(C)CC1` [Vandetanib (ZD6474)] + CN(C)C/C=C/C(=O)Nc1cc2c(Nc3ccc(F)c(Cl)c3)ncnc2cc1O[C@H]1CCOC1 [Afatinib]: the “cell viability of combination” value came out at 24.4.

Regarding `CS(=O)(=O)O.Cc1c(O)cccc1C(=O)NC(CSc1ccccc1)C(O)CN1CC2CCCCC2CC1C(=O)NC(C)(C)C` (stereo unspecified) [Nelfinavir Mesylate] + CN(C)C/C=C/C(=O)Nc1cc2c(Nc3ccc(F)c(Cl)c3)ncnc2cc1O[C@H]1CCOC1 [Afatinib], the “cell viability of combination” value was 53.6.

On to `COc1cc2nccc(Oc3ccc(NC(=O)Nc4cc(C)on4)c(Cl)c3)c2cc1OC` [Tivozanib (AV-951)] + CN(C)C/C=C/C(=O)Nc1cc2c(Nc3ccc(F)c(Cl)c3)ncnc2cc1O[C@H]1CCOC1 [Afatinib], for which the “cell viability of combination” value was determined as 39.8.

For `CCCSc1nc(NC2CC2c2ccc(F)c(F)c2)c2nnn(C3CC(OCCO)C(O)C3O)c2n1` (stereo unspecified) [Ticagrelor] + CN(C)C/C=C/C(=O)Nc1cc2c(Nc3ccc(F)c(Cl)c3)ncnc2cc1O[C@H]1CCOC1 [Afatinib], the “cell viability of combination” value is 43.

On to `COc1nc2ccc(Br)cc2cc1[C@@H](c1ccccc1)[C@@](O)(CCN(C)C)c1cccc2ccccc12` [Bedaquiline fumarate] + CN(C)C/C=C/C(=O)Nc1cc2c(Nc3ccc(F)c(Cl)c3)ncnc2cc1O[C@H]1CCOC1 [Afatinib], for which the “cell viability of combination” value was found to be 49.

Consider `Cc1ccc(C(=O)N(CCCN)C(c2nc3cc(Cl)ccc3c(=O)n2Cc2ccccc2)C(C)C)cc1` (stereo unspecified) + CN(C)C/C=C/C(=O)Nc1cc2c(Nc3ccc(F)c(Cl)c3)ncnc2cc1O[C@H]1CCOC1 [Afatinib], for which the “cell viability of combination” value amounted to 35.8.
